Screens as filed in PubChem BioAssay.
The list is not random: actives were taken first. Their share in the collection is about 0.69%.
Vif-A3F inh – blocks the Vif interaction with APOBEC3F; HeLa A3F-eYFP + Vif (tagged APOBEC3F with the HIV-1 protein that degrades it), YFP fluorescence increase; Potency, µM (top dose mostly 46.1 µM), for the others: at the highest dose activity, negative = active; 390,000 compounds, 0.2% hits; AID 602313; further: % of control where 0% means no effect; nearly all actives have a fitted effect of over 65% in size
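HeLa cells stably expressing A3F-eYFP plus Vif, plated and incubated overnight at 37 deg C, then exposed to compounds overnight at 37 deg C. Blocked degradation read as raised yellow fluorescence (Ex 488/Em 500-530).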
Vif-APOBEC3G blk – blocks the Vif interaction with human APOBEC3G. Q9HC16. HeLa A3G-eYFP + Vif (tagged APOBEC3G with the HIV-1 protein that degrades it), YFP fluorescence, overnight. Potency, µM (highest dose often 46.1 µM), inactives show at the top dose activity, negative = active, most hits filed as inhibitors. 410,000 compounds, 0.076% hits; further: on the % scale 0 is the no-effect control and ±100 the full control effect; nearly all actives have a fitted effect of over 60% in size
Target sequence (Q9HC16 whole entry, looked up): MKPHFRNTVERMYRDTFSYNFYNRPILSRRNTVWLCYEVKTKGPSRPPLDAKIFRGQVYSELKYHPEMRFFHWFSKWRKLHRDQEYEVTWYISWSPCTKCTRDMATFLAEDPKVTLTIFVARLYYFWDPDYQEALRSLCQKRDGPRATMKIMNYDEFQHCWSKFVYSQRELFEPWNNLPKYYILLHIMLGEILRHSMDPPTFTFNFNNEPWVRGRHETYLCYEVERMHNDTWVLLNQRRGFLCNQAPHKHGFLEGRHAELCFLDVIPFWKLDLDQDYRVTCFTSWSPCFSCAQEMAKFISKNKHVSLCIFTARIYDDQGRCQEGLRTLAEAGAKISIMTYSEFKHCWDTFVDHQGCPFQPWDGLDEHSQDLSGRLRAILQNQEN
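Read-out is eYFP fluorescence (Ex 488/Em 500-530) from Vif-expressing HeLa A3G-eYFP cells; more signal means A3G escaped Vif-mediated degradation. Cells plated overnight, compound pinned in, incubated overnight at 37 deg C.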
Abeta yeast res – compounds reversing amyloid beta toxicity in yeast; yeast expressing A-beta42, growth rescue, OD600, 48 h; response scale: 0% DMSO, 100% iron-clioquinol control; Potency, µM (top dose mostly 46.1 µM), most hits filed as activators; 410,000 compounds, 0.063% hits; further: nearly all actives have a fitted effect of over 55% in size
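Yeast growth medium received pinned compounds, then yeast cells expressing toxic A-beta were added; plates incubated at 30 C for 48 hr. Growth read as absorbance at 600 nm, normalized to DMSO and equimolar FeCl3 plus clioquinol controls.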
FUS yeast rescue – suppressors of FUS proteinopathy in yeast. S. cerevisiae FUS-expressing, growth rescue, OD600, 24 h. AID 1347120. Potency, µM (top dose mostly 76.6 µM), most hits filed as activators. 390,000 compounds, 0.24% hits;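 further: plate controls were DMSO vehicle for no effect and reference control for full effect; nearly all actives have a fitted effect of over 55% in size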
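Read-out: OD at 600 nm after 24hr at 30C, reporting rescue of FUS-induced yeast toxicity. Cells at OD 0.005 in galactose (2%) minimal medium; compounds tested in a dilution series; CP55940 titration from 92uM final as control.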
Glioma ERSR ind – inducers of ER stress response in human glioma cells; U87-MG GRP78 promoter luciferase reporter, 16 h; Potency, µM, without a hit: at the top dose activation, most hits filed as activators; 420,000 compounds, 0.02% hits; AID 602332; further: series mostly up to about 76 µM; % of control where 0% means no effect; nearly all actives have a fitted effect of over 35% in size
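Stably transfected U87-MG human glioma cells carrying a GRP78-based luminescent sensor were seeded at 1000 cells/well, pin-dosed with compounds and incubated 16 h. Luciferase reagent was then added, and end-point luminescence was read after 10 min at room temperature.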
PINK1 expr mod – PINK1 expression modulation; AID 624263; Potency, µM (series often up to 76.6 µM), for inactives: top-dose activation (PINK1 increase), actives largely listed as activators; 410,000 compounds, 0.2% hits; PINK1 immunofluorescence, high-content cytometry, 24 h; active means well fitted activation curve with a large enough effect; inconclusive means small, poorly fitted or top-dose-only effect; cell line not stated here; further: % of control where 0% means no effect; nearly all actives have a fitted effect of over 65% in size
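Measures PINK1 amount and localization on or inside mitochondria by immunofluorescence. Stable cells get compounds at 5 concentrations for 24 hours before fixation and staining; CCCP controls included.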
* hit, by the source's call; [ ] = remark or other dose. Unless noted, the call rests on the fitted dose curve; in most records, active means well fitted curve in the direction sought with a large enough effect; inconclusive means small, poorly fitted or top-dose-only effect, or another doubt; inactive means no such curve, though single readings can be large; an effect the other way counts as inactive or inconclusive. Potency means the concentration at half of the fitted maximal effect.

What do the screens show for `O=C(Nc1cccc(N2CCC(NCc3cnn(-c4cccc(F)c4)c3)CC2)c1)c1ccncc1`?
Glioma ERSR ind: -3%; PINK1 expr mod: 2%

What do the screens show for `O=C(COc1ccccc1)OCC(=O)c1ccc(O)cc1O`?
Vif-A3F inh: -3%; Vif-APOBEC3G blk: 0%; Abeta yeast res: 13µM*; FUS yeast rescue: inactive; Glioma ERSR ind: 0%; PINK1 expr mod: 0%

What do the screens show for `COc1ccc2nc(SCC(C)=O)c(C#N)cc2c1`?
Vif-A3F inh: 3.5µM*; Vif-APOBEC3G blk: inconclusive; Abeta yeast res: inactive; FUS yeast rescue: inactive; Glioma ERSR ind: 1%; PINK1 expr mod: 3%

What do the screens show for `COc1ccccc1CC(=O)Nc1ccccc1O`?
Vif-A3F inh: -6%; Vif-APOBEC3G blk: 2%; Abeta yeast res: inactive; FUS yeast rescue: inactive; Glioma ERSR ind: -3%; PINK1 expr mod: -1%[38.3 µM]

What do the screens show for `O=C(NCCc1cccs1)c1ccc(Cl)cc1`?
Vif-A3F inh: -6%; Vif-APOBEC3G blk: 1%; Abeta yeast res: inactive; FUS yeast rescue: inactive; Glioma ERSR ind: -11%; PINK1 expr mod: 2%

How did Cc1cc(C)c(S(=O)(=O)n2ccc3ccccc32)c(C)c1 do in these assays?
Vif-A3F inh: 3%; Vif-APOBEC3G blk: 2%; Abeta yeast res: inconclusive; FUS yeast rescue: inactive; Glioma ERSR ind: -3%; PINK1 expr mod: 40µM*

What do the screens show for `CCC1(C2CCN(Cc3ccc(OC)cc3)CC2)NC(=O)N(CC2COc3ccccc3O2)C1=O` (stereo not given)?
Glioma ERSR ind: -6%; PINK1 expr mod: 0%

Results for Nc1c(C(=O)Nc2ccccc2Br)sc2nc(-c3cccs3)ccc12 ?
Vif-A3F inh: inconclusive; Vif-APOBEC3G blk: -29%; Abeta yeast res: inactive; FUS yeast rescue: inactive; Glioma ERSR ind: inconclusive; PINK1 expr mod: 17%

How did CN1C(=O)C(N=Nc2ccc([N+](=O)[O-])cc2)SC1=S (stereo not given) do in these assays?
Vif-A3F inh: 1%; Vif-APOBEC3G blk: -2%; Abeta yeast res: inactive; FUS yeast rescue: inactive; Glioma ERSR ind: 8%; PINK1 expr mod: 45µM*

What do the screens show for `Cc1ccc2nc(/C=C/c3ccc(N(C)C)cc3)ccc2c1`?
Vif-APOBEC3G blk: inconclusive; Glioma ERSR ind: -1%

Results for CCCCNc1c(-c2ccc(SC3CCCCC3)c(OC)c2)nc2ccc(C)cn12 ?
Vif-A3F inh: -11%; Vif-APOBEC3G blk: -3%; Abeta yeast res: inactive; FUS yeast rescue: inconclusive; Glioma ERSR ind: -3%; PINK1 expr mod: 25µM*

Results for Fc1ccc(NC(=S)NNc2ncc(C(F)(F)F)cc2Cl)c(F)c1 ?
Vif-A3F inh: 4%; Vif-APOBEC3G blk: -5%; Abeta yeast res: inactive; FUS yeast rescue: inconclusive; Glioma ERSR ind: -16%; PINK1 expr mod: 10µM*

How did COCc1ccc(CN2CCOc3c(cc(-c4ccc(SC)cc4)cc3OC)C2)o1 do in these assays?
Glioma ERSR ind: -5%; PINK1 expr mod: 0%

Results for O=C(Nc1nc(-c2ccccn2)cs1)C1CCCC1 ?
Vif-A3F inh: 7.1µM*; Vif-APOBEC3G blk: -2%; Abeta yeast res: inconclusive; FUS yeast rescue: inactive; Glioma ERSR ind: 5%; PINK1 expr mod: 0%

Results for Cc1cc(N/N=C/c2ccc(F)cc2)nc(-n2nc(C)cc2C)n1 ?
Vif-A3F inh: inconclusive; Vif-APOBEC3G blk: -2%; Abeta yeast res: 13µM*; FUS yeast rescue: inactive; Glioma ERSR ind: -4%; PINK1 expr mod: 6%

How did COc1cc(OC)c(OC)cc1CN1CCC(n2cc(C(=O)N3CCCCC3)nn2)CC1 do in these assays?
Glioma ERSR ind: -3%; PINK1 expr mod: 1%

What do the screens show for `Cc1onc(-c2c(F)cccc2Cl)c1C(=O)Nc1nnc(C(F)(F)F)s1`?
Vif-A3F inh: -10%; Vif-APOBEC3G blk: -9%; Abeta yeast res: inactive; FUS yeast rescue: inactive; Glioma ERSR ind: -3%; PINK1 expr mod: 16µM*

Results for Cc1cc(C(=O)NCc2nnc3n2CCN(Cc2ccc4c(c2)Cc2ccccc2-4)CC3)c(C)o1 ?
Glioma ERSR ind: -4%; PINK1 expr mod: 1%

What do the screens show for `O=C(C[n+]1c(Cl)cc(Cl)c2ccccc21)c1ccccc1`?
Vif-APOBEC3G blk: -25%; Glioma ERSR ind: -3%

What do the screens show for `S=C(NC1CCCCC1)NC1CC2C=CC1C2` (stereo not given)?
Vif-A3F inh: -1%; Vif-APOBEC3G blk: 0%; Abeta yeast res: 11µM*; FUS yeast rescue: inactive; Glioma ERSR ind: 1%; PINK1 expr mod: 1%

What do the screens show for `CC(=O)NC(c1cccs1)c1cc(F)c2cccnc2c1O` (stereo not given)?
Vif-A3F inh: 10µM*; Vif-APOBEC3G blk: inconclusive; Abeta yeast res: inactive; FUS yeast rescue: inactive; Glioma ERSR ind: -3%; PINK1 expr mod: -1%

How did COc1ccccc1CNC(=O)C(=O)NCC(c1cccs1)S(=O)(=O)c1ccc(F)cc1 (stereo not given) do in these assays?
Vif-A3F inh: -1%; Vif-APOBEC3G blk: -1%; Abeta yeast res: inactive; FUS yeast rescue: 28µM*; Glioma ERSR ind: -1%; PINK1 expr mod: -1%

What do the screens show for `CCSc1ccc(-c2cc(NC=O)c3ncc(-c4cccc(C(=O)N(C)C)c4)n3c2)cc1`?
Vif-APOBEC3G blk: inconclusive; Abeta yeast res: inactive; FUS yeast rescue: 25µM*; Glioma ERSR ind: inconclusive; PINK1 expr mod: -1%

Results for CC(=O)N1CCC[C@H]1C(=O)NCC1Cc2cc(F)cc(-c3ccc(F)c(C)c3)c2O1 (stereo not given in full) ?
Glioma ERSR ind: -4%; PINK1 expr mod: -1%

How did COc1ccc(CNC(=O)c2ccc(-c3nc(CS(=O)c4ccc(C)cc4)c(C)o3)cc2)cc1 (stereo not given) do in these assays?
Vif-A3F inh: -5%; Vif-APOBEC3G blk: -12%; Abeta yeast res: inactive; FUS yeast rescue: 25µM*; Glioma ERSR ind: -1%; PINK1 expr mod: 6%

How did CCOC(=O)CSc1nc2c(sc(=S)n2-c2ccc(CC)cc2)c(=O)[nH]1 do in these assays?
Vif-A3F inh: 2%; Vif-APOBEC3G blk: -20%; Abeta yeast res: inactive; FUS yeast rescue: inactive; Glioma ERSR ind: 40µM*; PINK1 expr mod: 0%

How did Cc1nn(-c2ccccc2)c2ncc(C(=O)c3cc(Cl)ccc3O)cc12 do in these assays?
Vif-A3F inh: 9%; Vif-APOBEC3G blk: -2%; Abeta yeast res: inactive; FUS yeast rescue: inactive; Glioma ERSR ind: -4%; PINK1 expr mod: 28µM*

What do the screens show for `CC(OC(=O)Cc1cccc(C(F)(F)F)c1)C(=O)Nc1ccc(Cl)cn1` (stereo not given)?
Vif-A3F inh: 0%; Vif-APOBEC3G blk: -2%; Abeta yeast res: 5µM*; FUS yeast rescue: inactive; Glioma ERSR ind: -3%; PINK1 expr mod: 1%

Results for O=C(c1cncs1)N(Cc1cc2cc3c(cc2nc1N1CCOCC1)CCC3)CC1CCCO1 (stereo not given) ?
Glioma ERSR ind: -4%; PINK1 expr mod: 0%
